According to PubChem BioAssay (NCI):
The panel holds about 83,000 compounds, 20% with a hit somewhere; the sample as a whole holds those more often.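 Growth was measured after 48 h exposure to one concentration of compound in 96-well plates. Values under 10 count as active.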 A number with no mark means an inactive call. Calls of active or inactive are those of the source.

Key:
Assay in all cases: NCI-60 one-dose screen, 48 h (100 = growth as untreated, 0 = no growth, -100 = all killed)
Conditions in all cases: 10 µM
[1] = tested on: NCI-H23 lung
[2] = tested on: NCI-H226 lung
[3] = tested on: NCI-H322M lung
[4] = tested on: HOP-62 NSCLC
[5] = tested on: NCI-H460 lung
[6] = tested on: HOP-92 NSCLC
[7] = tested on: NCI-H522 lung
[8] = tested on: A549/ATCC NSCLC
[9] = tested on: 786-0 renal
[10] = tested on: COLO 205 colon

Row | SMILES | growth [1] | growth [2] | growth [3] | growth [4] | growth [5] | growth [6] | growth [7] | growth [8] | growth [9] | growth [10]
1 | CC1(C)CC[C@]2(C(=O)N3CCOCC3)CC[C@]3(C)C(=CC[C@@H]4[C@@]5(C)CC[C@H](NCO)C(C)(C)[C@@H]5CC[C@]43C)[C@H]2C1 | -88.1% (active) | -88.3% (active) | -97.8% (active) | -73.8% (active) | -92.7% (active) | -64.3% (active) | -79.8% (active) | -85.8% (active) | -88.2% (active) | -72.7% (active)
2 | COc1ccc(-c2ccc(SCC(=O)Nc3ccc(C#N)cc3)nn2)cc1 | 79.7% | 66.9% | 88.4% | 64.8% | 96.4% | 86.9% | 87.3% | 96.3% | 86.4% | 127%
3 | CCCn1c(=O)c2[nH]c(-c3ccc(OCc4nc5ccccc5[nH]4)cc3)nc2n(CCC)c1=O | 32.5% | -30.3% (active) | 59.7% | 22.2% | 6.69% (active) | -6.45% (active) | 20.9% | 38.6% | -48.5% (active) | 89.1%
4 | COc1ccc(C=CC(=O)c2ccc(-n3c(C)nc4c(cnn4-c4ccccc4)c3=O)cc2)cc1 | 72.4% | 70.6% | 107% | 80.5% | 97.8% | 97.3% | 57.4% | 90.8% | 84.6% | 116%
5 | O=C(NCCCCC(c1ccc(F)cc1)c1ccc(F)cc1)NCCCc1cccnc1 | 24% | 41.2% | 64.8% | 56.2% | 28.8% | 19.4% | 16.8% | 27.2% | 47.7% | -12.1% (active)
6 | CC1=C2C(=C[C@@](C)(COCOCCCl)[C@@H]2O)C(=O)[C@](C)(O)C12CC2 | -81.7% (active) | -39.2% (active) | -18.2% (active) | -51.1% (active) | -11% (active) | -14.6% (active) | -74.4% (active) | -1.86% (active) | -36.2% (active) | -73.7% (active)
7 | COc1ccc(-c2cc(C(=O)N=Nc3c(O)[nH]c4ccc(Br)cc34)c3ccccc3n2)cc1 | 5.57% (active) | 50.6% | 70% | 91.6% | 5.22% (active) | 71.4% | 57.7% | 61.1% | 80.1% | 53.2%
8 | O=C(Cc1ccc2c(c1)CN(C1CCC(=O)NC1=O)C2=O)NCCc1ccccc1 (stereo not given) | 72.8% | 11.4% | 22.5% | 0.419% (active) | 110% | -14.1% (active) | 35.4% | 20.3% | 6.47% (active) | 0.214% (active)
9 | COc1ccc(C2N(c3ccc(Br)cc3)N=C(C(C)=O)N2[C@H]2[C@H](OC(C)=O)O[C@H](COC(C)=O)[C@@H](OC(C)=O)[C@@H]2OC(C)=O)cc1 (stereo not given in full) | 75.4% | 69.6% | 73.7% | 92% | 52.1% | 79.2% | 48.1% | 66.1% | 92.6% | 88.1%
10 | Cc1ccc(-c2nc3ccc(C(=O)N=Nc4c(O)[nH]c5ccc(Br)cc45)cc3[nH]2)cc1 | -3.58% (active) | 91.7% | 77.7% | 68.7% | 47.8% | 88.3% | 25% | 87.1% | 36.3% | 61%
11 | CCCCCc1ccc(S(=O)(=O)N(C(C)=O)c2cc(-c3csc(N(C)C(C)=O)n3)ccc2N2CCN(C)CC2)cc1 | 43.6% | 72.2% | 55.8% | 51.6% | -41.6% (active) | -2.86% (active) | 55.5% | 40.1% | -16.2% (active) | -71.6% (active)
12 | CCN1CCN(Cc2ccc(NC(=O)c3cccc(-n4cc(-c5ccc(NC(C)=O)nc5)nn4)c3)cc2C(F)(F)F)CC1 | 93% | 99.9% | 125% | 121% | 100% | 72.6% | 74.7% | 96.4% | 58.5% | 57.3%
13 | CCN(CC)CCOc1ccc(C(=C(C)c2ccccc2)c2ccc(OCCN(CC)CC)cc2)cc1 | 19.9% | 71% | 31.1% | -44.3% (active) | 4.41% (active) | -21.3% (active) | 3.11% (active) | 15.2% | -51.6% (active) | -88.2% (active)
14 | Cc1ccc(NCC(=O)Nn2c(COc3ccccc3)nc3ccccc3c2=O)cc1 | 67.8% | 66.3% | 85.9% | 27.4% | 81.4% | 58.1% | 71.7% | 77.9% | 66.4% | 85%
15 | COc1ccc2[nH]c(=O)c(CSc3cccc(N)c3)cc2c1 | 79.2% | 74.5% | 74.6% | 61.5% | 20.7% | 76.5% | 62.6% | 46.4% | 55% | 2.77% (active)
16 | CN1C/C(=C\c2ccc(O)cc2O)c2[o+]c3cc(O)ccc3cc2C1 | 56.6% | 56.3% | 88% | 77.8% | 35.8% | 58.8% | -0.58% (active) | 99.5% | 41.7% | 58.3%
17 | CC(=O)Nc1ccc(-n2cnc3cc(-c4ccc(O)cc4)ccc32)cc1F | 49.2% | 9.75% (active) | 52% | 44.4% | 10.5% | 55.1% | -42.7% (active) | 33.8% | 32.4% | -11.4% (active)
18 | CCN1CCN(c2ccc(NC(=O)Nc3ccc(-c4cc(C(=O)NC(C)C)c5ncccc5n4)cc3)cc2C(F)(F)F)CC1 | -86.3% (active) | -81.2% (active) | -66% (active) | -87.8% (active) | -40.5% (active) | -77.2% (active) | -86.3% (active) | -87.6% (active) | -93.6% (active) | -78.2% (active)
19 | CO[C@H]1CSS[C@@H]1Cn1nc(-c2ccc(Oc3ccccc3)cc2)c2c(N)ncnc21 | 40.4% | 16.6% | 53.4% | 41.3% | 21.1% | 20.5% | -13% (active) | 22.1% | 45% | 36.1%
20 | C/C(=N\N=C\c1ccc(Cl)c([N+](=O)[O-])c1)c1ccc2c(c1)Nc1ccccc1S2 | 18.2% | -25.2% (active) | 50% | 47.5% | 1.22% (active) | 32.6% | 33.2% | 60.2% | 52.1% | 32.1%
21 | O=c1c2ccccc2nc(COc2ccccc2)n1/N=C/c1ccc(F)cc1 | 85.6% | 78.9% | 96.6% | 105% | 85.4% | 100% | 81.8% | 86.2% | 89.4% | 114%
22 | O=C1CCC(N2Cc3cc(CC(=O)Nc4ccc(N5CCCCC5)cc4)ccc3C2=O)C(=O)N1 (stereo not given) | 93.8% | 16.3% | 56.6% | 23.5% | 98.6% | -5.24% (active) | 65.3% | 68.3% | 42.5% | 37.5%
23 | CC(=O)Nc1ccc(-n2cnc3cc(-c4ccc(O)cc4)ccc32)cc1C | 47.6% | 57% | 74.9% | 63.5% | 36.4% | 67.2% | -29.1% (active) | 47.5% | 55.7% | 93.9%
24 | Cc1cc(=O)oc2cc(OCCCCOc3ccc(/C=C/C(=O)Nc4ccc(F)c(Cl)c4)cc3)ccc12 | 87% | 95.9% | 93.4% | 108% | 86.7% | 115% | 94.6% | 79.7% | 94.9% | 115%
25 | O=C(CNc1nc(-c2ccccc2)cs1)Nc1ccc([N+](=O)[O-])cc1Cl | 0.556% (active) | 31.5% | 60.3% | 42.4% | 51.6% | 29% | -19.1% (active) | 44.1% | 38.1% | 60.7%
26 | O=C(Nc1cc(Cl)cc(Cl)c1)Nc1cc(Cl)cc(Cl)c1 | -21.1% (active) | -37.8% (active) | -5.15% (active) | -30.3% (active) | -16.2% (active) | -33.8% (active) | -36.1% (active) | 1.01% (active) | -1.4% (active) | -98.9% (active)
